Rab7 wt GTP bind = modulators of GTP binding to dog Rab7 wildtype GTPase; AID 758; GST-Rab7 beads, fluorescent GTP binding, flow cytometry; actives lie on both sides; untreated = 100%, excess cold GTP = 0%; actives 0.055% (n = 190,000); GTP binding activity (percent of control), % at 10 µM;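 active = fluorescent GTP binding to Rab7 beads changed by at least 20 points from the 100% baseline, either direction, mostly lower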;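 note: median green fluorescence of bound Bodipy-FL-GTP per Rab7 bead population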
Rac1 act GTP bind = human Rac1 activated mutant GTP binding change. GST-Rac1 activated beads, fluorescent GTP binding, flow cytometry; actives lie on both sides; 100% means binding = to untreated wells. percent activity (GTP binding), % at 10 µM. actives 0.11% (n = 190,000);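 active = GTP binding at least 20 percentage points away from the 100% baseline, in either direction, so actives lie on both sides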
Rab2 wt GTP = changes GTP binding to wildtype dog Rab2A, up or down. GTP binding activity, % at 10 µM. actives 0.19% (n = 190,000). AID 760. GST-Rab2 wt beads, Bodipy-GTP binding, flow cytometry. P61105;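 active = GTP binding activity at least 20 points away from 100%, either lowered or raised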;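 note: 0% = beads with excess unlabeled GTP and 100% = no-compound control corrected for plate trend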
HRas wt GTP = human HRas wildtype GTP binding, change in either direction; P01112; GST-Ras wt beads, Bodipy-FL-GTP binding, flow cytometry; actives lie on both sides; GTP binding activity, % at 10 µM; actives 0.14% (n = 190,000); AID 759;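 active = GTP binding activity at least 20% away from the 100% baseline, either lowered as inhibitor or raised as activator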;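 note: 0% = unlabeled GTP competition control and 100% = no-compound control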
Target sequence (P01112 whole entry, looked up): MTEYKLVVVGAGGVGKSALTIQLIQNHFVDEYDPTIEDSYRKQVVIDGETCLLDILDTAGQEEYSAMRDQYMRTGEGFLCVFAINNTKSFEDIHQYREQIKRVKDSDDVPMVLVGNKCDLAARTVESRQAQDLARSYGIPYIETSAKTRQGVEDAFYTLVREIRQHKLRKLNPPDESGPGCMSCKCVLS
Rac1 wt modul = human Rac1 wildtype GTP binding, inhibitors and activators; GST-Rac1 beads, fluorescent GTP binding, flow cytometry; actives lie on both sides; 0 = cold GTP competed, 100 = untreated; AID 757; GTP binding activity (% of control), % at 10 µM; actives 0.27% (n = 190,000); P63000;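 active = GTP binding activity at least 20 points away from the 100% control level, either lower or higher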
Cdc42 wt GTP = changes GTP binding to wildtype human Cdc42; P60953; GST-Cdc42 beads, Bodipy-GTP binding, flow cytometry; actives lie on both sides; percent activity (GTP binding), % at 10 µM; actives 0.2% (n = 190,000); AID 761;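 active = percent activity GTP binding at least 20 points away from the 100% baseline, either down as inhibitor or up as activator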;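 note: median bead fluorescence of bound Bodipy-FL-GTP at 100 nM; 0% = excess unlabeled GTP control and 100% = no compound control; below 100% means less GTP binding so inhibitor and above means activator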
Target sequence (P60953 whole entry, looked up): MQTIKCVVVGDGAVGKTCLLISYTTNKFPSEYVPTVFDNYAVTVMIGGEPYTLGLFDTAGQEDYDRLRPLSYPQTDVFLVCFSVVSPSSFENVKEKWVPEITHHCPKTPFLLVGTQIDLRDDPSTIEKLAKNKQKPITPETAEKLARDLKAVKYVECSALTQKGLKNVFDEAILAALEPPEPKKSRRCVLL
Starred values were filed as active, the others as inactive; [ ] = dose if it differs, or a comment. In the library only some 0.4% were active in any assay of this set; here they are far more common.

O=C(NC1(C(=O)NC2CCCC2)CCCCC1)c1ccc2c(c1)OCO2 was read as Rab7 wt GTP bind 100, Rac1 act GTP bind 101, Rab2 wt GTP 100, HRas wt GTP 100, Rac1 wt modul 104 and Cdc42 wt GTP 103.
Screening C/C(=C1/SC(=S)N(CCC(=O)O)C1=O)c1ccc(O)cc1 returned Rab7 wt GTP bind 86, Rac1 act GTP bind 77*, Rab2 wt GTP 85, HRas wt GTP 88, Rac1 wt modul 92 and Cdc42 wt GTP 85.
`CCn1cc(C(=O)OCC(=O)c2cc(C)n(-c3ccccc3)c2C)c(=O)c2ccc(C)nc21` gave Rab7 wt GTP bind 100, Rac1 act GTP bind 87, Rab2 wt GTP 90, HRas wt GTP 93, Rac1 wt modul 90 and Cdc42 wt GTP 87.
O=C(OC1CCCCC1)c1ccc(NC(=O)C2CCCCC2)cc1 was read as Rab7 wt GTP bind 95, Rac1 act GTP bind 99, Rab2 wt GTP 99, HRas wt GTP 97, Rac1 wt modul 99 and Cdc42 wt GTP 79*.
CCS(=O)(=O)N1CCC(NC(=O)c2cc(OC)cc(OC)c2)CC1 was read as Rab7 wt GTP bind 100, Rac1 act GTP bind 96, Rab2 wt GTP 98, HRas wt GTP 97, Rac1 wt modul 98 and Cdc42 wt GTP 98.
`CCOc1cc(NC(=S)Nc2cccc(OC)c2)c(OCC)cc1NC(=O)C1CC1` gave Rab7 wt GTP bind 100, Rac1 act GTP bind 94, Rab2 wt GTP 97, HRas wt GTP 99, Rac1 wt modul 99 and Cdc42 wt GTP 97.
O=c1cc(-c2ccccc2)n(S(=O)(=O)c2ccccc2)o1 was read as Rab7 wt GTP bind 95, Rac1 act GTP bind 100, Rab2 wt GTP 96, HRas wt GTP 97, Rac1 wt modul 101 and Cdc42 wt GTP 98.
For O=C(Nc1ccc(S(=O)(=O)N2CCCC2)cc1)c1cccs1 the results were Rab7 wt GTP bind 103, Rac1 act GTP bind 94, Rab2 wt GTP 97, HRas wt GTP 101, Rac1 wt modul 98 and Cdc42 wt GTP 96.
Cc1ccc(-c2ccc(/C=C3\SC(N4CCOCC4)=NC3=O)o2)cc1 was read as Rab7 wt GTP bind 90, Rac1 act GTP bind 90, Rab2 wt GTP 88, HRas wt GTP 85, Rac1 wt modul 76* and Cdc42 wt GTP 87.
Screening CCn1cc(C(=O)O)c(=O)c2cc(F)c(N/N=C/c3ccccc3[N+](=O)[O-])cc21 returned Rab7 wt GTP bind 77*, Rac1 act GTP bind 78*, Rab2 wt GTP 58*, HRas wt GTP 63*, Rac1 wt modul 64* and Cdc42 wt GTP 82.
For CCC(C)N(C(=O)c1csnn1)C(C(=O)NC(C)(C)C)c1ccccc1 (configuration not stated) the results were Rab7 wt GTP bind 104, Rac1 act GTP bind 100, Rab2 wt GTP 100, HRas wt GTP 102, Rac1 wt modul 105 and Cdc42 wt GTP 104.
Screening O=C(N/N=C/c1c(O)n(-c2ccccc2Cl)c(=O)c2ccccc12)c1cccnc1 returned Rab7 wt GTP bind 94, Rac1 act GTP bind 94, Rab2 wt GTP 93, HRas wt GTP 93, Rac1 wt modul 94 and Cdc42 wt GTP 91.
Screening CCN(CC)S(=O)(=O)c1ccc2oc(C(=O)N3CCCCCC3)c(C)c2c1 returned Rab7 wt GTP bind 103, Rac1 act GTP bind 101, Rab2 wt GTP 109, HRas wt GTP 109, Rac1 wt modul 107 and Cdc42 wt GTP 112.
CCNc1ccc(S(=O)(=O)N(C)C)cc1[N+](=O)[O-] was read as Rab7 wt GTP bind 93, Rac1 act GTP bind 98, Rab2 wt GTP 96, HRas wt GTP 97, Rac1 wt modul 99 and Cdc42 wt GTP 99.
`COC(CNC(=O)C1CCCN1C(=O)OCc1ccccc1)OC` (configuration not stated) gave Rab7 wt GTP bind 115, Rac1 act GTP bind 117, Rab2 wt GTP 116, HRas wt GTP 115, Rac1 wt modul 121*[activator] and Cdc42 wt GTP 119.
For c1ccc(CN2CCN(CCOCCOc3cccc4ccccc34)CC2)cc1 the results were Rab7 wt GTP bind 87, Rac1 act GTP bind 80, Rab2 wt GTP 78*, HRas wt GTP 83, Rac1 wt modul 88 and Cdc42 wt GTP 80.
`CCOc1ccc2c(c1)c(N=NC(=N)N)c(O)n2C` gave Rab7 wt GTP bind 93, Rac1 act GTP bind 90, Rab2 wt GTP 86, HRas wt GTP 84, Rac1 wt modul 78* and Cdc42 wt GTP 90.
`Cc1ccc(N=Nc2c(N)[nH]n3c(=O)cc(C)nc23)cc1` gave Rab7 wt GTP bind 92, Rac1 act GTP bind 88, Rab2 wt GTP 81, HRas wt GTP 87, Rac1 wt modul 75* and Cdc42 wt GTP 88.
For Cc1nn(C)c(C(=O)Nc2ccc(S(=O)(=O)NC34CC5CC(CC(C5)C3)C4)cc2)c1Br the results were Rab7 wt GTP bind 97, Rac1 act GTP bind 101, Rab2 wt GTP 94, HRas wt GTP 97, Rac1 wt modul 100 and Cdc42 wt GTP 91.
Cc1ccc(C)c(N(CC(N)=O)S(C)(=O)=O)c1 was read as Rab7 wt GTP bind 78*, Rac1 act GTP bind 71*, Rab2 wt GTP 72*, HRas wt GTP 74*, Rac1 wt modul 67* and Cdc42 wt GTP 75*.
Cc1ccc(O)c(C(=O)c2cnn(C(=O)Cc3csc(C)n3)c2)c1 was read as Rab7 wt GTP bind 79*, Rac1 act GTP bind 91, Rab2 wt GTP 85, HRas wt GTP 77*, Rac1 wt modul 93 and Cdc42 wt GTP 83.
`O=C(O)COc1ccccc1/C=N/NC(=O)c1cc(-c2ccc(F)cc2)nc2ccccc12` gave Rab7 wt GTP bind 99, Rac1 act GTP bind 84, Rab2 wt GTP 86, HRas wt GTP 87, Rac1 wt modul 78* and Cdc42 wt GTP 82.
For O=C(NC1CCN(Cc2ccccc2)CC1)c1ccc(N2CC3CC(C2)c2cccc(=O)n2C3)c([N+](=O)[O-])c1 (configuration not stated) the results were Rab7 wt GTP bind 102, Rac1 act GTP bind 95, Rab2 wt GTP 100, HRas wt GTP 100, Rac1 wt modul 98 and Cdc42 wt GTP 96.
O=C(CSc1ccc2nnc(-c3cccc(F)c3)n2n1)N1CCCc2ccccc21 was read as Rab7 wt GTP bind 95, Rac1 act GTP bind 89, Rab2 wt GTP 89, HRas wt GTP 87, Rac1 wt modul 79* and Cdc42 wt GTP 88.
CCC(C)Sc1nc2c(c(=O)[nH]c(=O)n2C)n1C (configuration not stated) was read as Rab7 wt GTP bind 106, Rac1 act GTP bind 96, Rab2 wt GTP 103, HRas wt GTP 104, Rac1 wt modul 105 and Cdc42 wt GTP 105.

Assay outcomes from PubChem BioAssay.
